Source: PubChem (several laboratories)
SKKanGAS inh: blocks kanamycin growth of S. pyogenes SKKanGAS strain | inhibition, % at 7.5 µM | 300,000 tested, 1.3% active | BacTiter-Glo, 6 h;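 active = mean replicate score, as percent of positive control median, at least 50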;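 note: strain carries kanamycin resistance gene driven by streptokinase promoter and grows in 40 µg/ml kanamycin; loss of luminescence reflects streptokinase promoter inhibition or plain growth inhibition; 0% = median of DMSO wells and 100% = positive control at its reference dose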
tim23-1 inh: inhibits growth of tim23-1 mutant yeast. S. cerevisiae tim23-1 growth, BacTiter-Glo luminescence, 24 h. inhibition, % at 20 µM. 330,000 tested, 1.3% active. AID 463212;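 active = growth inhibition of the mutant yeast at or above 50%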;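 note: temperature-sensitive mutant grown at 25 °C; plate controls were DMSO-treated mutant yeast for no effect and medium wells lacking yeast for full effect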
tim10-1 inh: tim10-1 yeast growth inhibition. 330,000 tested, 2.2% active. inhibition, % at 20 µM. S. cerevisiae tim10-1 ts strain growth, BacTiter-Glo, 24 h;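 active = inhibition of at least 40%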;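 note: mutant grown at 25 °C; 0% = DMSO wells with yeast and 100% = wells holding no yeast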
PfHsp90 set2: inhibits growth of yeast expressing Plasmodium falciparum Hsp90; inhibition, % at 9.4 µM; AID 504621; S. cerevisiae expressing PfHsp90, BacTiter-Glo ATP, 48 h; yeast lacking PDR1 and PDR3 efflux regulators; 310,000 tested, 0.32% active;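 active = every replicate shows inhibition above about 80%, whatever the replicate mean, limit read from the data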;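 note: 0% = DMSO neutral controls and 100% = 20 µM radicicol positive controls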
Calb FLC: affects C. albicans growth with fluconazole | C. albicans CaCi-2 (fluconazole-resistant clinical isolate) + fluconazole, Alamar Blue growth, 48 h | growth inhibition, % (concentration not given with the values) | 300,000 tested, 0.57% active | AID 1979;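 active = growth inhibition above about 58% in most replicates, limit read from the data, passing the limit was not always enough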;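 note: all wells also contain fluconazole at 8 µg/ml as a sub-toxic cotreatment; 0% = median of DMSO wells and 100% = median of geldanamycin control wells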
TIM10 inh: TIM10 yeast growth inhibition; S. cerevisiae TIM10 strain growth, BacTiter-Glo luminescence, 24 h; inhibition, % at 10 µM; 330,000 tested, 1.4% active; AID 463195;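 active = inhibition of 40% or more at the single tested concentration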;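 note: wild-type TIM10 isogenic control strain grown at permissive 25 °C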
tim10 confirm: confirmation of TIM10 yeast growth inhibitors | S. cerevisiae tim10 strain growth, BacTiter-Glo luminescence, 24 h | 4,600 tested, 63% active | inhibition, % at 10 µM | shares compounds with TIM10 inh;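 active = inhibition of yeast growth at or above a set limit in either of two replicates at 10 µM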;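 note: this counterscreen used the strain with wild-type TIM10; 0% = yeast with DMSO and 100% = medium wells lacking yeast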
Active calls of the source: *; ? = inconclusive; . = no result given. Most compounds without a hit are left out; they make up all but 4.7% or so of the library.

SMILES	SKKanGAS inh	tim23-1 inh	tim10-1 inh	PfHsp90 set2	Calb FLC	TIM10 inh	tim10 confirm
O=C1OC(c2ccccc2)=C/C1=C/c1cccs1	-3	43	12	0	11	46*	-35
CC(c1ccccc1)n1c(-c2ccncc2)n[nH]c1=S (stereo not drawn)	14	12	9	-12	10	0	.
O=C(NC1C2CCCC1CN(C1CC1)C2)c1ccc(Cl)cc1 (stereo not drawn)	2	12	-3	-10	28	-12	.
Clc1c(-c2ccccc2)nc2ccccn12	-6	6	2	4	-18	97*	6
COc1ccc(NC(=O)N2CCN(c3nc(-c4cccc(OC)c4)cs3)CC2)cc1	14	25	21	-9	1	40*	29*
COc1ccc(Nc2nccc(N(C)C)c2C#N)cc1	-6	-6	4	7	-15	55*	-6
O=C(Oc1ccc2[nH]cc(CCN3C(=O)c4ccccc4C3=O)c2c1)c1ccco1	-15	30	31	.	17	43*	39*
CCOC(=O)Nc1cccc(NC(=O)c2cc(OC)cc(OC)c2)c1	-16	49	22	18	17	41*	11
O=C(NC(=S)NC12CC3CC(CC(C3)C1)C2)c1ccc(F)cc1	.	47	20	.	.	44*	48*
O=C(Nc1ccc2oc(-c3ccccc3)nc2c1)c1ccc2c(c1)OCCO2	17	50	32	24	?	46*	52*
O=[N+]([O-])c1cccc(/C=N/n2c(C3CCCCC3)n[nH]c2=S)c1	-4	26	26	-1	16	16	.
N#Cc1nc(-c2ccc(OCc3ccccc3)cc2)oc1NCCCn1ccnc1	44	16	15	-10	?	16	.
COC(=O)Cc1c(C)c2cc(Cl)c(OC(=O)c3ccco3)cc2oc1=O	-1	11	23	-23	6	54*	40*
O=C(Nc1ncn[nH]1)c1ccc([N+](=O)[O-])cc1[N+](=O)[O-]	10	-5	6	.	-7	43*	-20
O=C(Cc1ccccc1)c1ccc(O)cc1O	.	.	.	4	.	.	.
CN(c1ccccc1)C(c1ccc(F)cc1)c1nnnn1C1CCCC1 (stereo not drawn)	-2	37	32	.	?	45*	31*
O=C(Nc1ccc2nc(-c3ccco3)[nH]c2c1)c1ccco1	3	41	17	.	-7	54*	37*
O=C(c1ccc([N+](=O)[O-])s1)N1CCc2ccccc2C1	-20	40	34	0	3	45*	22
CCC(C)(C)C1CCC(=NNC(=S)Nc2cccnc2)CC1 (stereo not drawn)	12	45	33	-27	-7	41*	45*
COc1ccc(NC(=O)c2c3c(nc4ccccc24)CCC3)cc1	-15	-3	-6	-34	-32	-30	.
O=C1COc2ccc(-c3csc(=Nc4ccc(OC(F)F)cc4)n3CC3CCCO3)cc2N1 (stereo not drawn)	2	5	29	.	0	40*	38*
CCN1CCc2nc3sc(C(=O)N4CCc5ccccc5C4)c(N)c3cc2C1	8	0	-16	3	-17	-29	.
CCOCCn1ccc2c(OCC(=O)NCc3ccccc3)cccc2c1=O	-2	-13	-1	4	6	2	.
CCC(C)NC(=O)c1cc2cc3ccc(OC)cc3nc2s1 (stereo not drawn)	-4	37	27	14	30	46*	25
CCCNC(=O)C(Cc1ccccc1)NC(=O)c1ccc(-c2ccccc2)cc1 (stereo not drawn)	.	-1	2	0	.	-1	.
Cc1cc(N2CCCC2)nc(SCC(=O)c2ccccc2)n1	3	34	18	14	-7	-4	.
COc1ccccc1NC(=O)c1ccc2[nH]c(C)c(C)c2c1	2	22	24	9	-11	16	.
Cc1cccc(C)c1OCC(=O)Nc1ccc(N2CCOCC2)cc1	10	15	20	1	-5	11	.
O=[N+]([O-])C(/C=C(/Cl)[N+](=O)[O-])=C(N1CCCCC1)N1CCCCC1	32	4	-2	10	-2	2	.
